Reference: PubChem BioAssay (EPA / NIEHS)
The source made the active and inactive calls. The calls were made as follows: active = hit-call score of the fitted dose curve at least 0.9, where 1 is the maximum; inactive = score below 0.9.

Assay: APR_HepG2_p53Act_72hr: Apredica 72-hour HepG2 Assay for p53 Activation (AID 2282923);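 also: average cellular p53 protein immunofluorescence intensity in HepG2 cells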
Details: high-content imaging, actives raise or lower the signal
Method: APR_HepG2_72hr is a cell-based, multiplexed-readout assay that uses HepG2, a human liver cell line, with measurements taken at 72 hours after chemical dosing in a 384-well plate.APR_HepG2_p53Act_72hr is one of 10 assay component(s) measured or calculated from the APR_HepG2_72hr assay. It is designed to make measurements of dna content, a form of viability reporter, as detected with fluorescence intensity signals by HCS Fluorescent Imaging technology.Data from the assay component APR_HepG2_p53Act_72hr was analyzed into 1 assay endpoint. This assay endpoint, APR_HepG2_p53Act_72hr, was analyzed with bidirectional fitting relative to DMSO as the negative control and baseline of activity. Using a type of viability reporter, measures of protein for gain or loss-of-signal activity can be used to understand the signaling at the pathway-level as they relate to the gene TP53. Furthermore, this assay endpoint can be referred to as a primary readout, because this assay has produced multiple assay endpoints where this one serves a signaling function. To generalize the intended target to other relatable targets, this assay endpoint is annotated to the dna binding intended target family, where the subfamily is tumor suppressor.
Cells were treated with dimethyl sulfoxide (DMSO) as a solvent control at a final concentration of 0.5% v/v or with compounds in DMSO with a resulting final DMSO concentration of 0.5% v/v. Compound treatment was done at concentrations of 0.39, 0.78, 1.56, 3.12, 6.24, 12.5, 25, 50, 100, and 200 uM in duplicate on each plate. Cells were treated with compounds for 1, 24, or 72 hr. Carbonyl […] m-chloro-phenylhydrazone (CCCP) and taxol were used as positive controls for mitochondrial function and cytoskeletal stability, respectively; DMSO served as the negative control for this experiment. Cells were fixed by the direct addition of 50 uL formaldehyde in Hank's Balanced Salt Solution (HBSS) to a final concentration of 3.7%. After incubation in the fixation medium for 30 min at room temperature (293-298 K), cells were rinsed twice with HBSS and treated with cell permeabilization buffer (16 uL of 0.5% Triton X-100) for 10 min at room temperature (293-298 K) before labeling. For mitochondrial membrane potential and mitochondrial measurements, pre-fixed cells were incubated with 50 uL of MitoTracker Red CMXRos (Invitrogen) at a concentration of 250 nM for 30 min before fixation. In the remaining cases, post-fixed cells were labeled by incubation with a multiplexed mixture of primary antibodies in HBSS for 60 min at room temperature (293-298 K) to detect immunoreactivity of c-Jun (1:500), phospho-histone H3 (1:100), phospho-histone H2A.x (1:200), p53 (1:400), alpha-tubulin (1:200) and Hoechst 33342 (2 ug/mL). Cells were labeled for multiplexed imaging on two separate plates: a) Hoechst 33342, MitoTracker Red, phospho-histone H3, and alpha-tubulin, and b) Hoechst 33342, phospho-histone H2A.x, and c-Jun. A final rinse with HBSS (50 uL) was performed before analysis. The primary and secondary antibodies for the proteins were phospho-histone H3 (rabbit anti-phospho-histone H3 and FITC-donkey anti-rabbit IgG), phospho-histone H2A.x (mouse anti-phospho-histone H2A.x and FITC-donkey anti-mouse IgG), c-Jun (rabbit anti-phospho-c-Jun and Cy3-donkey anti-rabbit IgG), p53 (sheep anti-p53 and Cy5-donkey anti-sheep IgG), alpha-tubulin (mouse anti-alpha-tubulin and Cy5-donkey anti-mouse IgG). These antibodies are available as the CellCiphr HepG2 assay kit (Millipore).Digital images of each well were captured using a Cellomics ArrayScan VTI (Thermo Scientific Cellomics) (0.8 NA objective, 0.63x optical coupler, and XF-93 filter set) at 20x magnification. The images were acquired using the autofocus feature of the ArrayScan instrument, which entails the following steps. First, the camera focuses on channel 1 (Hoechst 33342), where nuclei are identified. Second, a Z offset of 1 um is used for capturing mitochondria (MitoTracker Red). […]

Row | Compound | outcome | AC50
1 | CCCCCCCCC(=O)O | inactive | 
2 | OCCC(F)(F)C(F)(F)C(F)(F)C(F)(F)C(F)(F)C(F)(F)F | inactive | 
3 | CC[C@H](C)[C@@H](C(=O)O)n1sc2ccccc2c1=O | inactive | 
4 | Cc1cc(C)c(O)c(C)c1 | inactive | 
5 | COc1ccc([N+](=O)[O-])cc1N | inactive | 
6 | O=[N+]([O-])c1ccc(O)cc1 | inactive | 
7 | c1ccc2c(c1)Cc1ccccc1-2 | inactive | 
8 | OCCC(F)(F)C(F)(F)C(F)(F)C(F)(F)C(F)(F)C(F)(F)C(F)(F)C(F)(F)F |  | 29.5 µM (active)
9 | ClC1=C(Cl)C(Cl)(Cl)C(Cl)=C1Cl | inactive | 
10 | CC(C)CCCCCCOC(=O)CCCCC(=O)OCCCCCCC(C)C | inactive | 
11 | CC(O)CO (stereo not given) | inactive | 
12 | OC1CCC(C2CCCCC2)CC1 (stereo not given) | inactive | 
13 | CCCOc1sc(C(=O)N2CCC(c3cc(CN)ccc3F)CC2)c(C)c1Br |  | 47.1 µM (active)
14 | CCOC(=O)CC(O)(CC(=O)OCC)C(=O)OCC | inactive | 
15 | CCCCCCCCOC(=O)CCCCCCCCC(=O)OCCCCCCCC | inactive | 
16 | COCC(C)O (stereo not given) | inactive | 
17 | CC1=C(/C=C/C(C)=C/C=C/C(C)=C/C(=O)O)C(C)(C)CCC1 | inactive | 
18 | CN(C)C=O | inactive | 
19 | CN1CCN(c2ccccc2/C=C2\SCCN(c3ccc(Cl)c(Cl)c3)C2=O)CC1 | inactive | 
20 | N#C[C@@H]1CC(F)(F)CN1C(=O)CNC1CC2CCC(C1)N2c1ncccn1 (stereo not given in full) | inactive | 

Row | Compound | outcome | AC50
21 | CCCCOCCO | inactive | 
22 | C#C[C@]1(O)CC[C@H]2[C@@H]3CCC4=CC(=O)CC[C@@H]4[C@H]3CC[C@@]21C | inactive | 
23 | CC#C[C@]1(O)CC[C@H]2[C@@H]3CCC4=CC(=O)CCC4=C3[C@@H](c3ccc(N(C)C)cc3)C[C@@]21C | inactive | 
24 | COC(=O)CCCCC(=O)OC | inactive | 
25 | C=C(C)C(=O)OCCC(F)(F)C(F)(F)C(F)(F)C(F)(F)C(F)(F)C(F)(F)F | inactive | 
26 | COc1cc(CCC(=O)CC(=O)CCc2ccc(O)c(OC)c2)ccc1O |  | 145 µM (active)
27 | NC(=O)N(O)[C@@H]1C=C[C@H](Oc2cccc(Oc3ccc(F)cc3)c2)C1 | inactive | 
28 | O=C(/C=C/c1ccc(O)cc1)CC(=O)/C=C/c1ccc(O)cc1 | inactive | 
29 | NC(=O)N1C(=O)C(C(=O)c2cc(Cl)cs2)c2cc(F)c(Cl)cc21 (stereo not given) |  | 59 µM (active)
30 | Cc1oc(-c2ccccc2)nc1CCOc1ccc(C[C@H](Nc2ccccc2C(=O)c2ccccc2)C(=O)O)cc1 |  | 95.7 µM (active)
31 | CCCCC(CC)COC(=O)CCCCC(=O)OCc1ccccc1 (stereo not given) | inactive | 
32 | c1ccc2c(c1)ccc1ccccc12 | inactive | 
33 | CCCCCCCCCCCCc1ccccc1S(=O)(=O)O |  | 106 µM (active)
34 | CC(=O)NC1(c2cccc(F)c2)CCN(CC[C@@]2(c3ccc(Cl)c(Cl)c3)CN(c3ccccc3)C(=O)CO2)CC1 |  | 18.7 µM (active)
35 | CCCCCCCCCCCCCCCS(=O)(=O)Oc1ccccc1 | inactive | 
36 | CCN(CC)CCNc1ccc(CNC=O)c2sc3ccc(OC)cc3c(=O)c12 | inactive | 
37 | CC[C@H](c1ccc(O)cc1)[C@@H](CC)c1ccc(O)cc1 | inactive | 
38 | Oc1cccc(O)c1 | inactive | 
39 | c1ccc2cc3c(ccc4ccccc43)cc2c1 | inactive | 
40 | O=C(O)Cc1cc(I)c(Oc2cc(I)c(O)c(I)c2)c(I)c1 | inactive | 
